From PubChem BioAssay AID2316 (Broad Institute, 2010) come the findings set out here.

Each structure is given as a SMILES string. Hit rate of the full screen: of about 29,000 compounds, fewer than 10 were called active. The list is a sample of the results. Unmarked numbers belong to inactive results. No rule for the calls is given here.

This assay can be described thus: reversal of PD-1 mediated T-cell inhibition, primary screen, luminescence, primary human CD4 T cells, PD-L1 beads (AID 2316).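 Also: 0% = median vehicle wells and 100% = positive control.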 The settings on record: CellTiter-Glo 96 h, stronger effect = higher value.
As to `COc1ccc(N2C(=O)CC(SCC(=O)Nc3ccccc3F)C2=O)cc1` (stereo not given), the activation is 1.75%.
On to `COc1ccc(C)cc1S(=O)(=O)N(C)CC(=O)Nc1ccc(Br)cc1F`, for which the activation is 1.42%.
As for `Cc1ccc(S(=O)(=O)Nc2ccc3c(c2)C(=O)N([C@H](C)CO)C[C@H](C)[C@@H](CN(C)C(=O)Nc2ccc4c(c2)OCO4)OCCCC[C@@H](C)O3)cc1`, the activation is 0.503%.
The figure for `CCCCn1c(O)c(C#N)c(C)cc1=O` is 1.29%; for `Cc1ccc(-c2csc3ncn(CC(=O)Nc4ccc(F)c(Cl)c4)c(=O)c23)cc1C` it is -0.0295%.
The figure for `COc1ccc(NC(=O)N(C)C[C@@H]2OCCCC[C@@H](C)Oc3ccc(N(C)C)cc3C(=O)N([C@H](C)CO)C[C@@H]2C)cc1` is 0.076%; for `O=S(=O)(c1ccc(Cl)cc1)c1nc(-c2ccccc2F)oc1NCCN1CCOCC1` it is -0.673%.
Turning to `NC(=O)c1c(NC(=O)c2cnn3c(C(F)F)cc(-c4ccccc4)nc23)sc2c1CCCC2`, the activation is -5.98%.
For the compound `C[C@@H]1CN([C@H](C)CO)C(=O)c2cc(NC(=O)Cc3cn(C)c4ccccc34)ccc2O[C@H]1CN(C)S(C)(=O)=O`, the activation was -1.87%.
As for `Cc1ccc(S(=O)(=O)Nc2cccc3c2O[C@@H](CN(C)C(=O)Nc2ccccc2)[C@H](C)CN([C@@H](C)CO)C3=O)cc1`, the activation is 2.15%.
The figure for `COc1ccc(S(=O)(=O)N(C)C[C@H]2Oc3ccc(NS(=O)(=O)c4c(C)noc4C)cc3CC(=O)N([C@@H](C)CO)C[C@H]2C)cc1` is -0.136%; for `COc1ccc(NC(=O)CSc2nc(-c3cccs3)cc(-c3ccsc3)c2C#N)cc1OC` it is -6.31%; for `O=C(CCc1nc(-c2ccccc2Cl)no1)Nc1ccc(Cl)c(Cl)c1` it is 1.17%.
As for `C=CCSc1nc(N)cc(=O)[nH]1`, the figure is 0.998%; as for `C[C@@H]1CN([C@H](C)CO)C(=O)Cc2cc(NS(=O)(=O)c3ccc(Cl)cc3)ccc2O[C@H]1CN(C)S(=O)(=O)c1cccs1`, -2.73%.
As for `O=C(c1ccc(Cl)cc1)n1c(=O)oc2cc(Cl)ccc21`, the figure is -0.599%; as for `Cc1ccccc1NC(=O)CSc1nnc(-c2ccc([N+](=O)[O-])cc2)n1C`, 0.454%.
With `C[C@H]1CN([C@@H](C)CO)C(=O)c2cc(NS(=O)(=O)c3ccc(Cl)cc3)ccc2O[C@H]1CN(C)Cc1ccc(Oc2ccccc2)cc1`, the activation is 0.482%.
With `O=C1Cc2ccc(F)cc2CC1C1=Cc2ccc(F)cc2CC1` (stereo not given), the activation is -8.11%.
The figure for `Cc1ccc([N+](=O)[O-])cc1N(CC(=O)Nc1ccc(Cl)c(C(F)(F)F)c1)S(C)(=O)=O` is 3.56%; for `N/C(CSc1nc2ccccc2s1)=N\O` it is -0.165%.
As for `C[C@@H]1CN([C@H](C)CO)C(=O)Cc2cc(NC(=O)NC3CCCCC3)ccc2O[C@H]1CN(C)S(C)(=O)=O`, the figure is 2.26%.
Regarding `CC(C)(C)c1cn2c3ccccc3nc2n1CCN1CCOCC1`, the activation is -2.35%.
For the compound `O=C(c1ccco1)N1CCN(CCOc2ccccc2)CC1`, the activation is 4.48%.
The figure for `COc1ccc(S(=O)(=O)Nc2ccc3c(c2)CC(=O)N([C@H](C)CO)C[C@@H](C)[C@@H](CN(C)C(=O)Nc2cccc4ccccc24)O3)cc1` is 0.476%.
Regarding `C[C@@H]1CCCCO[C@@H](CN(C)S(=O)(=O)c2cn(C)cn2)[C@@H](C)CN([C@H](C)CO)C(=O)c2cc(NC(=O)c3ccncc3)ccc2O1`, the activation is 3.7%.
On to `C[C@@H]1CCCCO[C@H](CN(C)S(=O)(=O)c2cccs2)[C@@H](C)CN([C@H](C)CO)C(=O)c2cc(NC(=O)Nc3ccccc3)ccc2O1`, for which the activation is -1.94%.
The figure for `COc1ccc(NC(=O)Nc2ccc3c(c2)CC(=O)N([C@@H](C)CO)C[C@H](C)[C@@H](CN(C)Cc2ccc4c(c2)OCO4)O3)cc1` is 0.816%; for `COc1ccc(S(=O)(=O)Nc2ccc3c(c2)C(=O)N([C@H](C)CO)C[C@H](C)[C@@H](CN(C)S(C)(=O)=O)OCCCC[C@@H](C)O3)cc1` it is 0.638%; for `C[C@@H]1CN([C@@H](C)CO)C(=O)c2cc(NC(=O)Nc3ccccc3)ccc2O[C@@H]1CN(C)Cc1ccccc1` it is 1.95%.
As for `C[C@@H]1CN([C@H](C)CO)C(=O)c2cc(NS(=O)(=O)c3ccccc3)ccc2O[C@H]1CN(C)C(=O)Nc1ccc2c(c1)OCO2`, the figure is 1.11%.
`COc1ccc(N(Cc2cc3ccccc3[nH]c2=O)C(=O)c2cccc(OC)c2)cc1`: the activation was 1.92%.
The figure for `C[C@H]1CN([C@@H](C)CO)C(=O)c2cccc(NC(=O)c3cnccn3)c2O[C@@H]1CN(C)Cc1ccc(Oc2ccccc2)cc1` is -2.26%; for `Cc1ccc(C23CC4CC(CC(CN)(C4)C2)C3)cc1C` it is -7.62%.
As for `O=C(Nc1ccccc1)C(=S)Nc1ccccc1`, the figure is -0.0947%; as for `Cc1noc(C)c1NC(=O)N(C)C[C@@H]1Oc2ccc(NC(=O)Nc3ccc(F)cc3)cc2C(=O)N([C@H](C)CO)C[C@@H]1C`, -0.0779%; as for `CN1CCN(S(=O)(=O)c2ccc(NC(=O)C3CC=CCC3C(=O)O)cc2)CC1` (stereo not given), 1.99%.
As for `Cc1cc(C)c(NC(=O)CSc2nnc(-c3ccccc3)n2-c2ccc(F)cc2)c(C)c1`, the figure is 1.56%; as for `COc1ccc(NC(=O)c2ccc(OCC(=O)Nc3ccccc3F)cc2)cc1Cl`, 0.553%; as for `COc1ccc(NC(=O)N(C)C[C@@H]2Oc3ccc(NC(=O)Nc4ccccc4)cc3CC(=O)N([C@H](C)CO)C[C@@H]2C)cc1`, -0.196%.
`CCOC(=O)CCSc1nnc2c3ccccc3n(C)c2n1`: the activation was -0.845%.
On to `Cc1noc(C)c1NC(=O)Nc1ccc2c(c1)C(=O)N([C@H](C)CO)C[C@@H](C)[C@@H](CN(C)C(=O)NC(C)C)O2`, for which the activation is 0.338%.
`O=C(CSc1nnc(-c2ccccc2)n1-c1ccc(Cl)cc1)Nc1ccc(Cl)cc1`: the activation is -11.8%.
With `CCc1cc(C)cc(OCC(O)Cn2cnc3ccccc32)c1` (stereo not given), the activation is -5.01%.
As for `CN1CCN(C(=O)CCc2nc(-c3ccc(Cl)cc3)no2)CC1`, the activation was -0.127%.
As for `O=C(CSc1nnc2ccc3ccccc3n12)Nc1ccc2c(c1)OCCO2`, the activation was 0.368%.
The figure for `c1ccc(Nc2ncnc3sc(-c4ccccc4)cc23)cc1` is -0.968%; for `CCCC(=O)Nc1ncnc2c1ncn2[C@@H]1O[C@@H]2OP(=O)(O)OC[C@H]2[C@H]1OC(=O)CCC` it is 4.46%; for `CCOc1ccc2nc(Nc3nc(C)c(Cc4ccc(C)cc4)c(=O)[nH]3)nc(C)c2c1` it is -0.875%.
The figure for `COc1ccc(C(=O)CSc2nnc(-c3cccc(C)c3)n2-c2ccccc2)cc1` is 1.1%.
The figure for `Cc1ccc(S(=O)(=O)N(C)C[C@@H]2Oc3c(NC(=O)C4CC4)cccc3C(=O)N([C@H](C)CO)C[C@H]2C)cc1` is 1.35%; for `O=C(Nc1cccs1)N1CCN(C(=O)C2CCCO2)CC1` (stereo not given) it is -0.0221%; for `Cc1ccc(NC(=O)CSc2nnc(C)n2-c2ccc(F)cc2)cc1Cl` it is 0.0225%.
For the compound `COc1ccc(S(=O)(=O)Nc2cccc3c2O[C@@H](CN(C)C(=O)Nc2ccccc2)[C@@H](C)CN([C@@H](C)CO)C3=O)cc1`, the activation was -2.12%.
As to `C[C@@H]1CN([C@@H](C)CO)C(=O)c2cc(NS(C)(=O)=O)ccc2O[C@@H]1CN(C)C(=O)Nc1ccc(F)cc1`, the activation is 2.2%.
As for `O=C1c2ccccc2S(=O)c2ccccc2S(=O)(=O)N1Cc1ccccc1` (stereo not given), the figure is -5.99%; as for `Cc1ccc(Cl)cc1NC(=O)CN(c1cccc(Cl)c1C)S(C)(=O)=O`, -5.55%.
As for `CS(=O)(=O)N(CC(=O)Nc1ccc2ccccc2c1)c1cc(Cl)c(Cl)cc1Cl`, the figure is 1.79%; as for `COc1ccc(S(=O)(=O)N(C)C[C@H]2Oc3ccc(NS(=O)(=O)c4ccc(F)cc4)cc3C(=O)N([C@H](C)CO)C[C@H]2C)cc1`, 1.51%; as for `COc1ccc(NC(=O)Nc2ccc3c(c2)C(=O)N([C@H](C)CO)C[C@@H](C)[C@H](CN(C)Cc2ccccc2)O3)cc1`, -0.421%.
As for `C[C@H]1CN([C@@H](C)CO)C(=O)c2cc(NS(C)(=O)=O)ccc2O[C@H]1CN(C)C(=O)Nc1ccc(C(F)(F)F)cc1`, the figure is 0.226%; as for `O=C(NCc1ccccn1)C1CC(c2cccc(Br)c2)=NO1` (stereo not given), 1.86%; as for `C[C@H](CO)N1C[C@H](C)[C@@H](CN(C)S(C)(=O)=O)Oc2c(NC(=O)c3ccc(-c4nccs4)cc3)cccc2C1=O`, 0.392%.
For `COc1ccc(C(=O)CSc2nc3ccc(OC)cc3[nH]2)cc1`, the activation was 0.352%.
Take `Cc1noc(C)c1NC(=O)Nc1ccc2c(c1)C(=O)N([C@@H](C)CO)C[C@H](C)[C@H](CN(C)CC1CCCCC1)O2`: the activation is 1.03%.
As for `C[C@@H]1CN([C@H](C)CO)C(=O)Cc2cc(NS(=O)(=O)c3ccc(F)cc3)ccc2O[C@H]1CN(C)C`, the figure is 2.25%; as for `CS(=O)(=O)N(CC(=O)Nc1cc(Cl)ccc1Cl)c1ccc(Oc2ccccc2)cc1`, 0.0184%.
With `Cc1ccc(S(=O)(=O)Nc2ccc3c(c2)C(=O)N([C@H](C)CO)C[C@H](C)[C@H](CN(C)Cc2ccc(C(=O)Nc4ccccc4N)cc2)OCCCC[C@@H](C)O3)cc1`, the activation was -0.831%.
In the case of `O=C(Nc1ccccc1Cl)c1ccccc1S(=O)(=O)c1ccccc1[N+](=O)[O-]`, the activation was 1.95%.
The figure for `CS(=O)(=NS(=O)(=O)c1ccc(OC(F)(F)F)cc1)c1ccc(Cl)cc1` (stereo not given) is 0.43%.
